# Assay results published in PubChem BioAssay (Tox21).
# Records with an inconclusive call do not appear. A call without a number means that no potency is given here. Calls of active or inactive are those of the source. Unless noted, the call rests on the fitted dose curve; in most records, active means well fitted cell-killing curve with a large enough effect in the repeat runs; inconclusive means weak or mixed curves, or effect the other way; inactive means no such curve, though single readings can be large or run the other way.
# Experiment: qHTS assay to identify small molecule agonists of the vitamin D receptor (VDR) signaling pathway - cell viability counter screen (AID 743224); further: nearly all actives have a fitted effect of over 50% in size
# Conditions: VDR-bla HEK293T viability, CellTiter-Glo luminescence, 16 h; series mostly up to 62.6 µM
# Procedure, shortened: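 Viability is measured in the same wells as the VDR-bla reporter assay: after 16 h compound treatment and 2 h substrate loading, CellTiter-Glo is added and luminescence read 30 min later.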
row,SMILES,Potency
1,NNC(=S)NN,inactive
2,CC(O)CCO (configuration not stated),inactive
3,CCCCNC(=O)n1c(NC(=O)OC)nc2ccccc21,inactive
4,C=CCN(CC=C)C(=O)C(Cl)Cl,inactive
5,COc1ccc(C=O)cc1,inactive
6,Nn1cnnc1,inactive
7,O=C(CCl)c1ccccc1,inactive
8,C=CCc1ccc2c(c1)OCO2,inactive
9,CCC(C)(c1ccc(O)cc1)c1ccc(O)cc1,inactive
10,Cc1cc(C)cc(C)c1,inactive
11,N#CCCCl,inactive

# Experiment: qHTS assay to identify small molecule antagonists of the vitamin D receptor (VDR) signaling pathway - cell viability counter screen (AID 743225); further: nearly all actives have a fitted effect of over 50% in size
# Conditions: VDR-bla HEK293T viability, CellTiter-Glo luminescence, 16 h; series mostly up to 61 µM
# Procedure, shortened: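 Read-out: CellTiter-Glo luminescence measured 30 min after reagent addition at room temperature. Cells were VDR-bla HEK 293T exposed 16 h at 37C, 5% CO2, to compound with 3 nM final calcitriol agonist.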
row,SMILES,Potency
1,c1ccc(N=Nc2ccccc2)cc1,inactive
2,O=P(O)(O)CCCl,inactive
3,CCCCCCOC(=O)c1ccccc1C(=O)OCCCCCC,inactive
4,CCCCCCCCCCCOC(=O)c1ccccc1C(=O)OCCCCCCCCCCC,inactive
5,Nc1cccnc1,inactive
6,CCN(CC)N=O,inactive
7,C=CCc1ccc(OC)cc1,inactive
8,Oc1ccc(-c2ccccc2)cc1,inactive
9,COP(=S)(OC)Oc1ccc([N+](=O)[O-])cc1,inactive
10,CCCCN(CCCC)N=O,inactive
11,Brc1ccc(Oc2cc(Br)c(Br)cc2Br)c(Br)c1,inactive
12,N[C@@H](Cc1ccc(N(CCCl)CCCl)cc1)C(=O)O,inactive
13,CC1(C)C(C=C(Cl)Cl)C1C(=O)OC(C#N)c1cccc(Oc2ccccc2)c1 (configuration not stated),inactive
14,Nc1ccc(Cl)cc1N,inactive
15,NCc1cccnc1,inactive
16,Oc1cc(Cl)c(Cl)cc1Cl,inactive
17,CCOc1cc(C=O)ccc1O,inactive
18,O=C(O)CC[N+](=O)[O-],inactive

row,SMILES,Potency
1,Cc1ccc(OP(=O)(Oc2ccc(C)cc2)Oc2ccc(C)cc2)cc1,inactive
2,CCC(C)c1cc([N+](=O)[O-])cc([N+](=O)[O-])c1O (configuration not stated),inactive
3,CC(C)c1ccc(CO)cc1,inactive
4,c1nc[nH]n1,inactive
5,Cc1cc(Cl)ccc1OCCCC(=O)O,inactive
6,CCCCCCCCOC(=O)c1ccccc1C(=O)OCCCCCCCC,inactive
7,CN(C)c1ccc(C(=O)c2ccc(N(C)C)cc2)cc1,inactive
8,CC(O)CCO (configuration not stated),inactive
9,CCCCNC(=O)n1c(NC(=O)OC)nc2ccccc21,inactive
10,C=CCN(CC=C)C(=O)C(Cl)Cl,inactive
11,COc1ccc(C=O)cc1,inactive
12,Nn1cnnc1,inactive
13,O=C(CCl)c1ccccc1,inactive
14,C=CCc1ccc2c(c1)OCO2,inactive
15,CCC(C)(c1ccc(O)cc1)c1ccc(O)cc1,inactive
16,Cc1cc(C)cc(C)c1,inactive
17,N#CCCCl,inactive

# Experiment: qHTS assay to identify small molecule agonists of the NFkB signaling pathway (AID 1159509; active means well fitted curve in the direction sought with a large enough effect in the signal ratio in the repeat runs, not every such curve was filed as active; the % refers to the signal ratio)
# Conditions: NFkB-bla ME-180 cells, beta-lactamase FRET ratio, 5 h; series mostly up to 61 µM
# Procedure, shortened: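 After overnight attachment, reporter cells received test compounds, DMSO or positive controls and were incubated 5 hr at 37 C. FRET substrate was then added for 1.5 hr at room temperature before dual-emission fluorescence reading.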
row,SMILES,outcome
1,c1ccc(N=Nc2ccccc2)cc1,inactive
2,O=P(O)(O)CCCl,inactive
3,CCCCCCOC(=O)c1ccccc1C(=O)OCCCCCC,inactive
4,CCCCCCCCCCCOC(=O)c1ccccc1C(=O)OCCCCCCCCCCC,inactive
5,Nc1cccnc1,inactive
6,CCN(CC)N=O,inactive
7,C=CCc1ccc(OC)cc1,inactive
8,Oc1ccc(-c2ccccc2)cc1,inactive
9,COP(=S)(OC)Oc1ccc([N+](=O)[O-])cc1,inactive
10,CCCCN(CCCC)N=O,inactive
11,Brc1ccc(Oc2cc(Br)c(Br)cc2Br)c(Br)c1,inactive
12,N[C@@H](Cc1ccc(N(CCCl)CCCl)cc1)C(=O)O,inactive
13,CC1(C)C(C=C(Cl)Cl)C1C(=O)OC(C#N)c1cccc(Oc2ccccc2)c1 (configuration not stated),inactive
14,Nc1ccc(Cl)cc1N,inactive
15,NCc1cccnc1,inactive
16,Oc1cc(Cl)c(Cl)cc1Cl,inactive
17,CCOc1cc(C=O)ccc1O,inactive
18,C#CCOS(=O)OC1CCCCC1Oc1ccc(C(C)(C)C)cc1 (configuration not stated),inactive
19,NNC(N)=S,inactive

row,SMILES,outcome
1,O=C(O)CC[N+](=O)[O-],inactive
2,Cc1ccc(OP(=O)(Oc2ccc(C)cc2)Oc2ccc(C)cc2)cc1,inactive
3,CCC(C)c1cc([N+](=O)[O-])cc([N+](=O)[O-])c1O (configuration not stated),inactive
4,CC(C)c1ccc(CO)cc1,inactive
5,c1nc[nH]n1,inactive
6,Cc1cc(Cl)ccc1OCCCC(=O)O,inactive
7,CCCCCCCCOC(=O)c1ccccc1C(=O)OCCCCCCCC,inactive
8,CN(C)c1ccc(C(=O)c2ccc(N(C)C)cc2)cc1,inactive
9,NNC(=S)NN,inactive
10,CC(O)CCO (configuration not stated),inactive
11,CCCCNC(=O)n1c(NC(=O)OC)nc2ccccc21,inactive
12,C=CCN(CC=C)C(=O)C(Cl)Cl,inactive
13,COc1ccc(C=O)cc1,inactive
14,Nn1cnnc1,inactive
15,O=C(CCl)c1ccccc1,inactive
16,C=CCc1ccc2c(c1)OCO2,inactive
17,CCC(C)(c1ccc(O)cc1)c1ccc(O)cc1,inactive
18,Cc1cc(C)cc(C)c1,inactive
19,N#CCCCl,inactive

# Experiment: qHTS assay to identify small molecule agonists of the NFkB signaling pathway - cell viability counter screen (AID 1159515; calls by dose curve; further: nearly all actives have a fitted effect of over 55% in size)
# Conditions: NFkB-bla ME-180 viability, CellTiter-Glo luminescence, 5 h; series mostly up to 61 µM
# Procedure, shortened: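 Multiplexed viability readout: after the 5 hr compound exposure and 1.5 hr FRET substrate step, CellTiter-Glo reagent went into the same NFkB-bla ME-180 wells; ATP luminescence was measured after 30 min at room temperature.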
row,SMILES,Potency
1,c1ccc(N=Nc2ccccc2)cc1,inactive
2,O=P(O)(O)CCCl,inactive
3,CCCCCCOC(=O)c1ccccc1C(=O)OCCCCCC,inactive
4,CCCCCCCCCCCOC(=O)c1ccccc1C(=O)OCCCCCCCCCCC,inactive
5,Nc1cccnc1,inactive
6,CCN(CC)N=O,inactive
7,C=CCc1ccc(OC)cc1,inactive
8,Oc1ccc(-c2ccccc2)cc1,inactive
9,COP(=S)(OC)Oc1ccc([N+](=O)[O-])cc1,inactive
10,CCCCN(CCCC)N=O,inactive
11,Brc1ccc(Oc2cc(Br)c(Br)cc2Br)c(Br)c1,inactive
12,N[C@@H](Cc1ccc(N(CCCl)CCCl)cc1)C(=O)O,inactive
13,CC1(C)C(C=C(Cl)Cl)C1C(=O)OC(C#N)c1cccc(Oc2ccccc2)c1 (configuration not stated),inactive
14,Nc1ccc(Cl)cc1N,inactive
15,NCc1cccnc1,inactive
16,Oc1cc(Cl)c(Cl)cc1Cl,inactive
17,CCOc1cc(C=O)ccc1O,inactive
18,C#CCOS(=O)OC1CCCCC1Oc1ccc(C(C)(C)C)cc1 (configuration not stated),inactive
19,NNC(N)=S,inactive

row,SMILES,Potency
1,O=C(O)CC[N+](=O)[O-],inactive
2,Cc1ccc(OP(=O)(Oc2ccc(C)cc2)Oc2ccc(C)cc2)cc1,inactive
3,CCC(C)c1cc([N+](=O)[O-])cc([N+](=O)[O-])c1O (configuration not stated),inactive
4,CC(C)c1ccc(CO)cc1,inactive
5,c1nc[nH]n1,inactive
6,Cc1cc(Cl)ccc1OCCCC(=O)O,inactive
7,CCCCCCCCOC(=O)c1ccccc1C(=O)OCCCCCCCC,inactive
8,CN(C)c1ccc(C(=O)c2ccc(N(C)C)cc2)cc1,inactive
9,NNC(=S)NN,inactive
10,CC(O)CCO (configuration not stated),inactive
11,CCCCNC(=O)n1c(NC(=O)OC)nc2ccccc21,inactive
12,C=CCN(CC=C)C(=O)C(Cl)Cl,inactive
13,COc1ccc(C=O)cc1,inactive
14,Nn1cnnc1,inactive
15,O=C(CCl)c1ccccc1,inactive
16,C=CCc1ccc2c(c1)OCO2,inactive
17,CCC(C)(c1ccc(O)cc1)c1ccc(O)cc1,inactive
18,Cc1cc(C)cc(C)c1,inactive
19,N#CCCCl,inactive
